# Experimental data taken from article PMC11006913.
# Where a chain is given by its changes, count along the chain named.
# Experiments:
# Experiment in all cases: PBM; 200 nM protein, PBS
# Settings in all cases: dsDNA, one strand shown
# NKX2-6 [1] = target: T1, NKX2-6 (Homo sapiens, UniProt A6NCS4 118-204)
# T1 sequence: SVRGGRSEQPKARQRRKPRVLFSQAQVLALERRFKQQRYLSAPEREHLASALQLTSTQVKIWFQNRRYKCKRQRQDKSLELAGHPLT
# NKX2-6 [2] = target: T2, NKX2-6 (Homo sapiens, UniProt A6NCS4 118-204, F151L)
# T2 sequence: T1 sequence with F34L
# NKX3-2 [3] = target: NKX3-2 (Homo sapiens, UniProt P78367 192-278, P234S)
# Chain of NKX3-2 (Homo sapiens, UniProt P78367 192-278, P234S) (P78367 192-278 P234S): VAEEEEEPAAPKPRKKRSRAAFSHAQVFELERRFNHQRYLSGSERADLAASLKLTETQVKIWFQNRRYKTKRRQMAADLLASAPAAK
# NKX3-2 [4] = target: NKX3-2 (Homo sapiens, UniProt P78367 192-278)
# Chain of NKX3-2 (Homo sapiens, UniProt P78367 192-278) (P78367 192-278): as the sequence (P78367 192-278 P234S) above, with S43P counted along it
# PAX4 [5] = target: T3, PAX4 (Homo sapiens, UniProt O43316 9-242, R200Q)
# T3 sequence: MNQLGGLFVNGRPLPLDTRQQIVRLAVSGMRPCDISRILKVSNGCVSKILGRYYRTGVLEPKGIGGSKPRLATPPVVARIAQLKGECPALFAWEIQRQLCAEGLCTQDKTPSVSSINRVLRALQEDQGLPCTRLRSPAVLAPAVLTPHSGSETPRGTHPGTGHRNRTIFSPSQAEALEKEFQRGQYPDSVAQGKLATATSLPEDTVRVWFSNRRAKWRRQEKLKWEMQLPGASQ
# PAX4 [6] = target: T4, PAX4 (Homo sapiens, UniProt O43316 9-242, F177Y)
# T4 sequence: T3 sequence with F169Y, Q192R
# PAX4 [7] = target: T5, PAX4 (Homo sapiens, UniProt O43316 9-242, R227W)
# T5 sequence: T3 sequence with Q192R, R219W
# PITX2 = PITX2 (Homo sapiens, UniProt Q99697 72-157)
sequence,measurement,setting,value
CCCGTTCG,binding signal,NKX2-6 [1],"9.17 upbm affinity estimate (log intensity, higher = more binding, comparable within an allelic series)"
same,binding signal,NKX2-6 [2],"9.43 upbm affinity estimate (log intensity, higher = more binding, comparable within an allelic series)"
same,binding signal,NKX3-2 [3],"10.5 upbm affinity estimate (log intensity, higher = more binding, comparable within an allelic series)"
same,binding signal,NKX3-2 [4],"10.5 upbm affinity estimate (log intensity, higher = more binding, comparable within an allelic series)"
ACGGACGA,binding signal,NKX2-6 [1],"9.27 upbm affinity estimate (log intensity, higher = more binding, comparable within an allelic series)"
same,binding signal,NKX2-6 [2],"9.49 upbm affinity estimate (log intensity, higher = more binding, comparable within an allelic series)"
ACGGCCAG,binding signal,NKX2-6 [1],"9.26 upbm affinity estimate (log intensity, higher = more binding, comparable within an allelic series)"
same,binding signal,NKX2-6 [2],"9.26 upbm affinity estimate (log intensity, higher = more binding, comparable within an allelic series)"
GCTATTGA,binding signal,NKX2-6 [1],"11.7 upbm affinity estimate (log intensity, higher = more binding, comparable within an allelic series)"
same,binding signal,NKX2-6 [2],"9.84 upbm affinity estimate (log intensity, higher = more binding, comparable within an allelic series)"
GAAATTAA,binding signal,PAX4 [5],"11.9 upbm affinity estimate (log intensity, higher = more binding, comparable within an allelic series)"
same,binding signal,PAX4 [6],"10.9 upbm affinity estimate (log intensity, higher = more binding, comparable within an allelic series)"
same,binding signal,PAX4 [7],"10.9 upbm affinity estimate (log intensity, higher = more binding, comparable within an allelic series)"
ACCAGAGC,binding signal,NKX2-6 [1],"9.39 upbm affinity estimate (log intensity, higher = more binding, comparable within an allelic series)"
same,binding signal,NKX2-6 [2],"9.5 upbm affinity estimate (log intensity, higher = more binding, comparable within an allelic series)"
CCCGCGTC,binding signal,NKX2-6 [1],"9.23 upbm affinity estimate (log intensity, higher = more binding, comparable within an allelic series)"
same,binding signal,NKX2-6 [2],"9.39 upbm affinity estimate (log intensity, higher = more binding, comparable within an allelic series)"
ACCGGGGG,binding signal,NKX2-6 [1],"9.31 upbm affinity estimate (log intensity, higher = more binding, comparable within an allelic series)"
same,binding signal,NKX2-6 [2],"9.04 upbm affinity estimate (log intensity, higher = more binding, comparable within an allelic series)"
TAAGAAGA,binding signal,NKX2-6 [1],"11.5 upbm affinity estimate (log intensity, higher = more binding, comparable within an allelic series)"
same,binding signal,NKX2-6 [2],"9.88 upbm affinity estimate (log intensity, higher = more binding, comparable within an allelic series)"
ATCCGCAG,binding signal,NKX2-6 [1],"9.55 upbm affinity estimate (log intensity, higher = more binding, comparable within an allelic series)"
same,binding signal,NKX2-6 [2],"9.47 upbm affinity estimate (log intensity, higher = more binding, comparable within an allelic series)"
AGTTGCTG,binding signal,NKX2-6 [1],"9.45 upbm affinity estimate (log intensity, higher = more binding, comparable within an allelic series)"
same,binding signal,NKX2-6 [2],"9.39 upbm affinity estimate (log intensity, higher = more binding, comparable within an allelic series)"
same,binding signal,NKX3-2 [3],"10.7 upbm affinity estimate (log intensity, higher = more binding, comparable within an allelic series)"
same,binding signal,NKX3-2 [4],"10.6 upbm affinity estimate (log intensity, higher = more binding, comparable within an allelic series)"
GCGACAGC,binding signal,NKX2-6 [1],"9.46 upbm affinity estimate (log intensity, higher = more binding, comparable within an allelic series)"
same,binding signal,NKX2-6 [2],"9.41 upbm affinity estimate (log intensity, higher = more binding, comparable within an allelic series)"
CTCTCATC,binding signal,NKX2-6 [1],"11.6 upbm affinity estimate (log intensity, higher = more binding, comparable within an allelic series)"
same,binding signal,NKX2-6 [2],"9.79 upbm affinity estimate (log intensity, higher = more binding, comparable within an allelic series)"
same,binding signal,NKX3-2 [3],"11.7 upbm affinity estimate (log intensity, higher = more binding, comparable within an allelic series)"
same,binding signal,NKX3-2 [4],"11.9 upbm affinity estimate (log intensity, higher = more binding, comparable within an allelic series)"
AACCGGAG,binding signal,NKX2-6 [1],"9.55 upbm affinity estimate (log intensity, higher = more binding, comparable within an allelic series)"
same,binding signal,NKX2-6 [2],"9.32 upbm affinity estimate (log intensity, higher = more binding, comparable within an allelic series)"
ACCTCTCA,binding signal,NKX2-6 [1],"12 upbm affinity estimate (log intensity, higher = more binding, comparable within an allelic series)"
same,binding signal,NKX2-6 [2],"9.82 upbm affinity estimate (log intensity, higher = more binding, comparable within an allelic series)"
GAGATATC,binding signal,PITX2,"8.8 upbm affinity estimate (log intensity, higher = more binding, comparable within an allelic series)"
ACACCCGT,binding signal,NKX2-6 [1],"8.98 upbm affinity estimate (log intensity, higher = more binding, comparable within an allelic series)"
same,binding signal,NKX2-6 [2],"9.33 upbm affinity estimate (log intensity, higher = more binding, comparable within an allelic series)"
AAGTACTG,binding signal,NKX2-6 [1],"12.7 upbm affinity estimate (log intensity, higher = more binding, comparable within an allelic series)"
same,binding signal,NKX2-6 [2],"10.3 upbm affinity estimate (log intensity, higher = more binding, comparable within an allelic series)"
GATACTTA,binding signal,NKX2-6 [1],"13.3 upbm affinity estimate (log intensity, higher = more binding, comparable within an allelic series)"
same,binding signal,NKX2-6 [2],"10.5 upbm affinity estimate (log intensity, higher = more binding, comparable within an allelic series)"
AGCCCTCA,binding signal,NKX2-6 [1],"11.1 upbm affinity estimate (log intensity, higher = more binding, comparable within an allelic series)"
same,binding signal,NKX2-6 [2],"9.52 upbm affinity estimate (log intensity, higher = more binding, comparable within an allelic series)"
same,binding signal,NKX3-2 [3],"11.5 upbm affinity estimate (log intensity, higher = more binding, comparable within an allelic series)"
same,binding signal,NKX3-2 [4],"11.6 upbm affinity estimate (log intensity, higher = more binding, comparable within an allelic series)"
CGCGGTCA,binding signal,NKX2-6 [1],"9.54 upbm affinity estimate (log intensity, higher = more binding, comparable within an allelic series)"
same,binding signal,NKX2-6 [2],"9.33 upbm affinity estimate (log intensity, higher = more binding, comparable within an allelic series)"
TGGTCGAA,binding signal,PITX2,"7.84 upbm affinity estimate (log intensity, higher = more binding, comparable within an allelic series)"
GCGGCGCC,binding signal,PITX2,"7.97 upbm affinity estimate (log intensity, higher = more binding, comparable within an allelic series)"
